Results filed as inconclusive are left out. The source made the active and inactive calls. Calls follow the shape of the dose curve; as a rule, active = well fitted curve in the direction sought with a large enough effect; inconclusive = small, poorly fitted or top-dose-only effect, or another doubt; inactive = no such curve, though single readings can be large; an effect the other way counts as inactive or inconclusive.
How the values were obtained:
[1] = system: Zika virus NS2B-NS3 protease; experiment: Primary screen GU AMC qHTS for Zika virus inhibitors (AID 1347154); conditions: Zika NS2B-NS3 unlinked protease, AMC fluorogenic substrate; series mostly up to 54.1 µM; also: nearly all actives have a fitted effect of over 70% in size
In short: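 Unlinked Zika NS2B hydrophilic domain–NS3 protease complex at 25 nM in 10 mM Tris-HCl pH 8.0, 0.01% Tween 20, with an AMC peptide substrate. Fluorescence change (340/450 nm) over 15 min at room temperature, normalized to controls, fitted to 4-parameter Hill.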

[2] = qHTS to identify inhibitors of the type 1 interferon - major histocompatibility complex class I in skeletal muscle: primary screen against the NCATS LOPAC collection (AID 1347405); conditions: iHSKM muscle cells, IFN-b-induced MHC-I HiBiT luminescence, 24 h; series mostly up to 45.9 µM;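 also: human myoblasts with HiBiT tag on endogenous HLA-B stimulated by IFN-beta; lytic HiBiT luminescence reporting HLA-B protein level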
In short: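 IFN-beta-stimulated (4 ng/ml) HLA-B HiBiT knock-in myoblasts, compound-treated 24 hrs up to 46 uM final; signal via LgBiT complementation and furimazine luminescence.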

[3] = qHTS to identify inhibitors of the type 1 interferon - major histocompatibility complex class I in skeletal muscle: primary screen against the NCATS Pharmaceutical Collection (AID 1347407); conditions: human skeletal muscle cells, IFN-b-induced MHC-I HiBiT luminescence, 24 h; series mostly up to 45.9 µM;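 also: luminescence of HiBiT knocked into endogenous HLA-B as interferon-induced MHC class I level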
In short: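 Compounds […] were added to CRISPR-engineered HLA-B-HiBiT C25cl48 human myoblasts with 4.0 ng/ml IFN-beta. After 24 hrs at 37 C, cells were lysed and HiBiT luminescence measured.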

[4] = qHTS for inhibitors of adenylyl cyclases using a fission yeast platform: a pilot screen against the NCATS LOPAC library (AID 1347410); conditions: S. pombe CHP2027, fbp1-GFP fluorescence, 18 h, yeast expressing mammalian AC9 and human GNAS; series mostly up to 57.5 µM
In short: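 GFP from fbp1-GFP reporter, read by Acumen laser cytometry, indicates AC inhibition in fission yeast expressing AC9, GNAS and PDE4D2. Cells grown 18 h in the dark at 30C with compounds, final up to 57 uM.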

[5] = target: Protein phosphatase 1D (Homo sapiens) (UniProt O15297); experiment: RapidFire Mass Spectrometry qHTS Assay for Modulators of WT P53-Induced Phosphatase 1 (WIP1) (AID 1347424); conditions: WIP1 dephosphorylation of phosphopeptide, RapidFire MS; series mostly up to 63 µM
In short: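 RapidFire MS readout of dephosphorylated VEPPL-S-QETFS product, with 1 uM isotope-labelled peptide standard. Reaction: 10 nM WIP1, 2 uM phosphopeptide substrate, 5 min, room temperature, after 1 h compound preincubation; stopped with 0.5% formic acid.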

[6] = target: Protein phosphatase 1D (Homo sapiens) (UniProt O15297); experiment: Rhodamine-PBP qHTS Assay for Modulators of WT P53-Induced Phosphatase 1 (WIP1) (AID 1347425); conditions: recombinant WIP1, Rhodamine-PBP phosphate fluorescence, real-time; series mostly up to 57.5 µM
In short: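 The read-out is the change in Rhodamine-PBP fluorescence (f1 - f0, ex 525/em 598 nm) as Pi is released, read each minute for 11 min. Final reaction: 5 nM WIP1, 10 uM phosphopeptide VEPPL-pS-QETFS, 10 uM Rh-PBP, 50 mM Tris-HCl pH 7.5, 30 mM MgCl2. Compound was preincubated with enzyme for 1 hour at room temperature.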

[7] = Validation qHTS assay for inhibitors of Activation Induced Cytidine Deaminase (AID): UDG Counterscreen signal (AID 1347427); conditions: biochemical UDG counterscreen, fluorescence signal; series mostly up to 115 µM
In short: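 Fluorescence at 560 nm excitation, 665 nm emission reports UDG signal after 250 mM NaOH (2x) addition and 30 min. Enzymes (AID 1 uM, UDG 2 U/mL, at 4/3x) preincubated 10 min with compound, then 4 h with 4x 250 nM DJC20/DJC23 substrate at room temperature.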

[8] = target: Single-stranded DNA cytosine deaminase (Homo sapiens) (UniProt Q9GZX7); experiment: Validation qHTS assay for inhibitors of Activation Induced Cytidine Deaminase (AID): AID signal (AID 1347429); conditions: Recombinant AID, FRET ssDNA deamination with UDG, fluorescence; series mostly up to 115 µM
In short: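 Compounds (up to 114 uM final) are tested against AID plus UDG using DJC20/DJC23 FRET substrate. Reactions incubate 4 hr at room temperature, receive NaOH for 30 min, and are read at Ex 540/Em 590 nm.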

[9] = Primary qHTS for inhibitors of La Crosse Virus (LACV) - induced cell death in SH-SY5Y cells (AID 1508616); conditions: SH-SY5Y LACV cytopathicity rescue, ATP luminescence, 6 d; series mostly up to 9.63 µM;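 also: top concentration of the series differs between compounds; higher means more rescue of cells from virus-induced death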
In short: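 Screening measures cell viability in LACV-infected SH-SY5Y cultures. Compound was added before virus (0.01 MOI), and ATP was detected by luminescence 6 days later.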

[10] = target: Lysine-specific demethylase 5B (Homo sapiens) (UniProt Q9UGL1); experiment: Optimization screen for KDM5B Histone Demethylases FDH coupled qHTS against the LOPAC library (AID 1347166); conditions: KDM5B demethylation, FDH-coupled NADH fluorescence (FDH is formaldehyde dehydrogenase); series mostly up to 57.5 µM
In short: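 KDM5BDeltaAP (200nM final) in 50mM HEPES pH 7.5, 0.01% Tween-20 was preincubated with compound for 10 min at room temperature. A substrate mix of 12.5uM H3K4Me3, 25uM a-ketoglutarate, ascorbate, Fe2+, NAD+ and formaldehyde dehydrogenase was then added. NADH fluorescence (340/450 nm) was read initially and after 30 min.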

[11] = qHTS to identify inhibitors of the type 1 interferon - major histocompatibility complex class I in skeletal muscle: primary screen against the NCATS Mechanism Interrogation Plate v5.0 (MIPE) Libary (AID 1347411); conditions: iHSKM cells + IFN-b, HiBiT-tagged MHC-I luminescence, 24 h; series mostly up to 45.8 µM; also: nearly all actives have a fitted effect of over 65% in size
In short: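 IFN-beta-driven (4 ng/ml) HLA-B-HiBit expression in CRISPR-tagged C25cl48 myoblasts; compounds 11-pt, 1:3, max 46 uM, 24 hr exposure; lytic NanoLuc complementation luminescence.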

Measured: Potency

Lysine-specific demethylase 5B (Homo sapiens), sequence (Q9UGL1 whole entry, looked up): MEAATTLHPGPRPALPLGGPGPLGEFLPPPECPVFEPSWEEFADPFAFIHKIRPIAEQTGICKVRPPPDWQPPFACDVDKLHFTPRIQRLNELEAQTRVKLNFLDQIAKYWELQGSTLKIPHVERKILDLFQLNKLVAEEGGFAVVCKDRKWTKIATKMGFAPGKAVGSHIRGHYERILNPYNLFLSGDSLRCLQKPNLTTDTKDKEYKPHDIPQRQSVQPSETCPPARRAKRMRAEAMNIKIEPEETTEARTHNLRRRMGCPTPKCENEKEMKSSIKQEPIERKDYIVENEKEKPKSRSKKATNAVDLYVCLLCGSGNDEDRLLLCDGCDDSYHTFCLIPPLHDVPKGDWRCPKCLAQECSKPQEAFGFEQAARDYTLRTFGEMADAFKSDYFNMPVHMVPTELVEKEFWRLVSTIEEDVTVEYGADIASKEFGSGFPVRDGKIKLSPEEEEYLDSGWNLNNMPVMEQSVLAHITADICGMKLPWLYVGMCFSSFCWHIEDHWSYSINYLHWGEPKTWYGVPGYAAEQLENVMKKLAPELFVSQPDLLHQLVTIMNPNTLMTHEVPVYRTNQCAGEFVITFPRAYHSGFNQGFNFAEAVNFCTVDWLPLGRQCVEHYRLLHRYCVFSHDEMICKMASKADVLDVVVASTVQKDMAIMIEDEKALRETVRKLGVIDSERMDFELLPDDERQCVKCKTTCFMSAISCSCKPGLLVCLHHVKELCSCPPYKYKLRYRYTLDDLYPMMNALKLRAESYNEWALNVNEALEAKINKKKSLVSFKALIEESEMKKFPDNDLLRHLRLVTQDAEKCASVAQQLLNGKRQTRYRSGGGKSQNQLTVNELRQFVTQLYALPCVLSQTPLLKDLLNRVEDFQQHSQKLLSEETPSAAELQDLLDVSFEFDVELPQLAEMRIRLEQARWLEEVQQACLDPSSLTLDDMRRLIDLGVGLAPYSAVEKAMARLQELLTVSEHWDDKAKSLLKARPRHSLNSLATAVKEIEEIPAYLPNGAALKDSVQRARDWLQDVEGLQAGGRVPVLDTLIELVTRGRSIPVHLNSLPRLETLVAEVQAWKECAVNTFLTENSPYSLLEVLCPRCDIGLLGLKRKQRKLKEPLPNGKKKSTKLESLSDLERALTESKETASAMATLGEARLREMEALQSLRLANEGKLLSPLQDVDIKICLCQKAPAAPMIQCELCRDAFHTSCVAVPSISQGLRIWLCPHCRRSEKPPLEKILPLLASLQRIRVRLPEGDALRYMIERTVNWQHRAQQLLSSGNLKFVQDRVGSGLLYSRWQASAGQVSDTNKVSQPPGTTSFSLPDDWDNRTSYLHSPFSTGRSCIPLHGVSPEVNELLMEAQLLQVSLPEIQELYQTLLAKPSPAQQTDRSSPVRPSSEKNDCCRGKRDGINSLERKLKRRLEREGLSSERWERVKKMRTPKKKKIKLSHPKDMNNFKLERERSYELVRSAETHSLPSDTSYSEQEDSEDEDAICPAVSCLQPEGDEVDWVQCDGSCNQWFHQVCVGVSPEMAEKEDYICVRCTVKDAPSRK
Single-stranded DNA cytosine deaminase (Homo sapiens), sequence (Q9GZX7 whole entry, looked up): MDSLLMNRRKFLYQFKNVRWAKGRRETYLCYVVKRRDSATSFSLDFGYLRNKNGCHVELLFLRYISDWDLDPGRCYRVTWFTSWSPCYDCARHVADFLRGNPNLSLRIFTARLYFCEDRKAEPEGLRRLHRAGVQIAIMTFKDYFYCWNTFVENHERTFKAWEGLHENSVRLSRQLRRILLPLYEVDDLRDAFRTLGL
Protein phosphatase 1D (Homo sapiens), sequence (O15297 whole entry, looked up): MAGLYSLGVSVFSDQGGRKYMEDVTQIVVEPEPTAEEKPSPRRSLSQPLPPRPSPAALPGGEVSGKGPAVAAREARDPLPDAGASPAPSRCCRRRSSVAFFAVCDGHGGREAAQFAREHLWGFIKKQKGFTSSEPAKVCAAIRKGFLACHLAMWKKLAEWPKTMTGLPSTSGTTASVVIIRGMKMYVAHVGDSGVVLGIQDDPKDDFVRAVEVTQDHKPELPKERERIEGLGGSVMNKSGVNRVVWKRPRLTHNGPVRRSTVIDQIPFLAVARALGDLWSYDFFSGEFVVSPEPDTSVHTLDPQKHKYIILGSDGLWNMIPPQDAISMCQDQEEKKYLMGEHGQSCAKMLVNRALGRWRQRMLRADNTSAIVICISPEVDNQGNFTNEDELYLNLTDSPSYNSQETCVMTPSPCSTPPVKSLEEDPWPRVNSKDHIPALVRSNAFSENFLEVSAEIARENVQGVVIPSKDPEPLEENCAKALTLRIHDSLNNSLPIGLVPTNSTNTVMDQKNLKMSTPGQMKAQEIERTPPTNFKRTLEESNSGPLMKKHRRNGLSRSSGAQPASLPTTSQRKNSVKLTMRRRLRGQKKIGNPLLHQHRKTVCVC

CC(=O)[C@@]1(O)CC[C@H]2[C@@H]3CCC4=CC(=O)CC[C@]4(C)[C@H]3CC[C@@]21C
not listed: [10] | [11]
inactive: all other assays above

C[C@]12CCC(=O)C=C1CC[C@@H]1[C@@H]2CC[C@@]2(C)[C@H]1CC[C@]2(O)C(=O)CO
not listed: [10] | [11]
inactive: all other assays above

C[C@]12CC[C@@H]3c4ccc(O)cc4C[C@@H](CCCCCCCCCS(=O)CCCC(F)(F)C(F)(F)F)[C@H]3[C@@H]1CC[C@@H]2O (stereo partly drawn)
not listed: [11]
inactive: all other assays above

O=C(CCNNC(=O)c1ccncc1)NCc1ccccc1
not listed: [10] | [11]
inactive: all other assays above

COc1cc2c(cc1OC)-c1cc(=Nc3c(C)cc(C)cc3C)n(C)c(=O)n1CC2
not listed: [2] | [3] | [11]
inactive: all other assays above

NC(N)=N/N=C/c1c(Cl)cccc1Cl
not listed: [3] | [11]
inactive: all other assays above

Cc1nnc(SCC2=C(C(=O)O)N3C(=O)[C@@H](NC(=O)Cn4cnnn4)[C@H]3SC2)s1
inactive: [1] | [10] | [4] | [5] | [6] | [9]

COCCOC(=O)C1=C(C)NC(C)=C(C(=O)OC(C)C)C1c1cccc([N+](=O)[O-])c1 (stereo not drawn)
not listed: [2] | [11]
inactive: all other assays above

CC1=NS(=O)(=O)c2cc(Cl)ccc2N1
not listed: [10] | [11]
inactive: all other assays above

CC(=O)OC(C)C[N+](C)(C)C (stereo not drawn)
not listed: [10] | [11]
inactive: all other assays above

CC(C)NCC(O)c1cc(O)cc(O)c1 (stereo not drawn)
not listed: [10] | [11]
inactive: all other assays above

CCO/C([O-])=N/c1c[n+](N2CCOCC2)no1
not listed: [10] | [11]
inactive: all other assays above

CCN(CC)CCOCCOC(=O)C1(c2ccccc2)CCCC1
not listed: [10] | [11]
inactive: all other assays above

COc1cc(C(=O)OCCCN2CCCN(CCCOC(=O)c3cc(OC)c(OC)c(OC)c3)CC2)cc(OC)c1OC
not listed: [2] | [3] | [6] | [11]
inactive: all other assays above

C=CCc1ccccc1OCC(O)CNC(C)C (stereo not drawn)
not listed: [10] | [11]
inactive: all other assays above

O=c1[nH]c(=O)n([C@H]2C[C@H](O)[C@@H](CO)O2)cc1Br
not listed: [10] | [11]
inactive: all other assays above

CC(C)COCC(CN(Cc1ccccc1)c1ccccc1)N1CCCC1 (stereo not drawn)
not listed: [10] | [11]
inactive: all other assays above

Brc1c(NC2=NCCN2)ccc2nccnc12
not listed: [5] | [8] | [10] | [11]
inactive: all other assays above

CCN1CCC[C@H]1CNC(=O)c1c(O)c(Cl)cc(Cl)c1OC
not listed: [10] | [11]
inactive: all other assays above

CNC1(C)C2CCC(C2)C1(C)C (stereo not drawn)
not listed: [10] | [11]
inactive: all other assays above

C(=C\c1ccccc1)/CN1CCN(C(c2ccccc2)c2ccccc2)CC1
not listed: [10] | [11]
inactive: all other assays above

C[C@]12C=CC(=O)C=C1CC[C@H]1[C@@H]3C[C@@H](O)[C@](O)(C(=O)CO)[C@@]3(C)C[C@H](O)[C@@]12F
not listed: [2] | [3] | [10] | [11]
inactive: all other assays above

CCc1cccc(N(C)C(N)=Nc2cccc3ccccc23)c1
not listed: [10] | [11]
inactive: all other assays above

NC(=Nc1ccccc1)Nc1ccccc1
inactive: [1] | [3] | [5] | [6] | [9]

Cc1cc(C)c(/C=C2\C(=O)Nc3ccccc32)[nH]1
not listed: [2] | [3] | [8] | [10]
inactive: all other assays above

CO[C@@]1(NC(=O)CSCC#N)C(=O)N2C(C(=O)O)=C(CSc3nnnn3C)CS[C@@H]21
not listed: [10] | [11]
inactive: all other assays above

CSc1ccc(C(=O)c2[nH]c(=O)[nH]c2C)cc1
not listed: [1] | [9] | [11]
inactive: all other assays above

Nc1nc(N)c2nc(-c3ccccc3)c(N)nc2n1
not listed: [1] | [8] | [10] | [11]
inactive: all other assays above

O=C1CC2(CCCC2)CC(=O)N1CCCCN1CCN(c2ncccn2)CC1
not listed: [10] | [11]
inactive: all other assays above

— PubChem BioAssay (NCATS)
